# Sampled rows, rich in hits. Any-hit rate of the full collection: about 2.6%.
# PRMT1 inh: PRMT1 methyltransferase inhibitors, primary screen, biochemical, fluorescence polarization; Protein arginine N-methyltransferase 1 (Homo sapiens), Q99873; recombinant PRMT1, activity-based probe fluorescence polarization; inhibition, % at 2.79 µM; actives 1.3% (n = 370,000); AID 652257, 2013;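 active means inhibition above about 21% made by adding two undisclosed values, limit read from the data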
# Target sequence (Q99873 whole entry, looked up): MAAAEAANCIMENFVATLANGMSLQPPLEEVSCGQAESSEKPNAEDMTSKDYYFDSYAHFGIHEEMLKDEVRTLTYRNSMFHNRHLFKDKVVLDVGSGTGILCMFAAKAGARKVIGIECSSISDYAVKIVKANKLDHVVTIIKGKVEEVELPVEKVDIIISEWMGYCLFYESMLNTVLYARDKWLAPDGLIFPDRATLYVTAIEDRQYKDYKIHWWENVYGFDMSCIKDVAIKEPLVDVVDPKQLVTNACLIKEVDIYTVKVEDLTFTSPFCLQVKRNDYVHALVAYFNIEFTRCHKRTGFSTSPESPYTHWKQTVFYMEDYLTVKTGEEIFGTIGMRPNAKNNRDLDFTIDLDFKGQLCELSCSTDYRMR
# SIAE inh: human SIAE inhibitors, primary screen, biochemical, fluorescence polarization, FP-Rh probe, 1536-well HTS; Sialate O-acetylesterase (Homo sapiens), Q9HAT2; SIAE FP-Rh probe binding; inhibition, % at 9.66 µM; actives 0.69% (n = 370,000); AID 1053197, 2014;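 active means inhibition above a cutoff: mean of compounds within the control limits plus 3 SD of those, cut at about 17% in these data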;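 further: 0% = plate median of compound wells and 100% = probe without SIAE protein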
# TCR CD3 inh: inhibitors of human TCR-CD3 interaction, primary screen, biochemical, fluorescence, TAMRA-labeled TCR probe; T-cell receptor (TCR); inhibition, % at 9.4 µM; actives 0.37% (n = 360,000); AID 651800, 2012;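 further: recombinant mutant TCR 2C K166C tagged with TAMRA read by polarization; 0% = receptor in buffer alone and 100% = receptor with positive control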
# Fam108B inh: mouse Fam108B serine hydrolase inhibitors, primary screen, counter-screen for RBBP9 inhibitor project, biochemical, fluorescence polarization | recombinant Fam108B, FP-Rh probe fluorescence polarization | inhibition, % at 9.51 µM | actives 0.33% (n = 300,000) | AID 1947, 2009;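 active means inhibition above the screen mean inhibition plus 3 SD, computed separately per campaign, cut at about 18% in these data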;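 further: inhibitors lower polarization as less probe binds the enzyme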
# PME-1 primary: PME-1 inhibitors via competitive probe labeling, primary screen, biochemical, fluorescence polarization, FP-Rh probe, HTS; recombinant PME-1; inhibition, % at 5.9 µM; actives 0.53% (n = 320,000); AID 2130, 2009;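 active means inhibition above the campaign mean of all compounds plus 3 SD, cut at about 26% in these data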;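 further: competitive labeling of PME-1 active site by serine hydrolase directed probe; 0% = PME-1 with DMSO and 100% = wells lacking PME-1 enzyme; inhibitors block probe labeling so polarization falls and inhibition rises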
# PAD4 FP inh: human PAD4 inhibitors, primary screen, biochemical, fluorescence polarization, 1536-well format; Protein-arginine deiminase type-4 (Homo sapiens), Q9UM07; recombinant PAD4, RCA probe fluorescence polarization; inhibition, % at 6.36 µM; actives 0.41% (n = 330,000);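 active means percent inhibition above a cutoff equal to the mean of all tested compounds plus 3 SD, cut at about 15% in these data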;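 further: 0% = PAD4 with RCA probe and DMSO and 100% = probe without PAD4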
# Fam108b inh conf: mouse Fam108b serine hydrolase inhibitors, confirmation, counter-screen for RBBP9 inhibitor project, biochemical, fluorescence polarization, triplicate; shares compounds with Fam108B inh; recombinant Fam108b, FP-Rh probe fluorescence polarization; inhibition, % at 9.51 µM; actives 44% (n = 930);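 active means inhibition above a limit from the primary screen, the mean over all compounds plus 3 SD, cut at about 19% in these data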;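 further: 0% = median of active Fam108b wells and 100% = catalytically dead S170A mutant; inhibitors free the probe so polarization falls as inhibition rises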
# PAD4 FP conf: human PAD4 inhibitors, confirmation, biochemical, fluorescence polarization. recombinant PAD4, RCA probe fluorescence polarization. inhibition, % at 6.36 µM. shares compounds with PAD4 FP inh. actives 28% (n = 1,200);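 active means mean inhibition across replicates above the hit cutoff set by the earlier primary screen, cut at about 15% in these data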;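 further: inhibitors block active-site labeling by the probe so polarization falls; 0% = PAD4 with probe and DMSO and 100% = probe without PAD4 enzyme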
# BSA TAMRA ctr: compounds interfering with TAMRA-BSA probe, counter-screen for TCR-CD3 interaction inhibitor project, biochemical, fluorescence, TAMRA-labeled BSA; shares compounds with TCR CD3 inh; actives 10% (n = 1,200); AID 652035, 2013; TAMRA-labeled BSA probe fluorescence counterscreen; inhibition, % at 9.4 µM; in the data active means inhibition above about 23%;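 further: 0% = buffer low control and 100% = reference high control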
# TCR-CD3 conf: TCR-CD3 interaction inhibitors, retest, confirmation, biochemical, fluorescence, TAMRA-labeled TCR probe; shares compounds with TCR CD3 inh; TAMRA-labeled TCR probe fluorescence binding assay; inhibition, % at 9.4 µM; actives 48% (n = 1,200); AID 652036, 2013
# PRMT1 confirm: PRMT1 methyltransferase inhibitors, confirmation, biochemical, fluorescence polarization, triplicate; shares compounds with PRMT1 inh; recombinant His-PRMT1, activity-based probe fluorescence polarization; inhibition, % at 2.79 µM; actives 42% (n = 3,300);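 active means mean inhibition across replicates above the hit cutoff derived for the earlier primary screen, cut at about 22% in these data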
# SIAE confirm: human SIAE inhibitors, retest, confirmation, biochemical, fluorescence polarization, FP-Rh probe, triplicate; shares compounds with SIAE inh; SIAE FP-Rh activity-based probe; inhibition, % at 9.66 µM; actives 13% (n = 2,300);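 active means mean inhibition of the replicates above the hit cutoff set in the primary screen, cut at about 17% in these data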;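 further: 0% = SIAE with DMSO and probe and 100% = probe without SIAE; inhibitors lower polarization as more probe stays unbound to SIAE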
# Numbers without * were called inactive; nt = not tested or not shown; + = active, no number. Unless noted, no stated cut-off is given here; in the data, active means inhibition above about 19%; inactive means the rest.
SMILES,PRMT1 inh,SIAE inh,TCR CD3 inh,Fam108B inh,PME-1 primary,PAD4 FP inh,Fam108b inh conf,others
O=c1oc2cc(O)ccc2cc1-c1nc2c(s1)CCc1ccccc1-2,18,19*,0,22*,9,2,23*,SIAE confirm=-7
CCCn1nc([N+](=O)[O-])c(C(C#N)c2nc3ccccc3o2)c(Cl)c1=O (stereo not given),22*,22*,-1,29*,27*,8,14,SIAE confirm=5
CCc1ccc(S(=O)(=O)/N=C2/C=C(Sc3ncn[nH]3)C(=O)c3ccccc32)cc1,nt,nt,nt,54*,37*,37*,57*,PAD4 FP conf=22*
O=C(Cc1nnc(NC(=O)c2ccccc2)s1)N/N=C/c1cccc(O)c1,0,-42,10,-2,-1,0,nt,
NC(=O)c1oc2ccccc2c1NC(=O)C1CCCCC1,2,0,-8,1,-3,1,nt,
CCCCCCCCN1C(=O)[C@@H](CC(=O)N2CCOCC2)C[C@@]2(C(=O)OC)C1=C[C@H](COCc1ccccc1)O[C@@H]2C,-1,0,nt,nt,nt,nt,nt,
Cc1cccc(NC(=O)CN2C(=O)N/C(=C/c3ccc(C)s3)C2=O)c1,0,-7,11,-21,-24,-15,nt,
COc1cccc(NS(=O)(=O)c2ccc3c(c2)C2C=CCC2C(c2ccc(C(=O)O)cc2)N3)c1 (stereo not given),42*,10,13,43*,-16,-9,16,PRMT1 confirm=30*
Cc1ccc(C)c(NC(=O)C2CCCN2S(=O)(=O)c2cccnc2)c1 (stereo not given),-2,2,nt,nt,nt,nt,nt,
COc1cc(OC)c2cc(C(=O)N/N=C/c3ccccc3O)[nH]c2c1,7,25*,16,29*,32*,-2,13,SIAE confirm=5
CSc1nsc(/C=C/Nc2ccc(O)cc2C)c1C#N,53*,43*,27*,21*,51*,29*,14,PAD4 FP conf=-2;BSA TAMRA ctr=8;TCR-CD3 conf=4;SIAE confirm=21*
C[C@H]1CCCN1c1cccc2c1S(=O)(=O)N1CC[C@H](C1)O2,2,7,nt,nt,nt,nt,nt,
COc1ccc(N(CC(=O)NCc2ccco2)S(=O)(=O)c2ccc(C)cc2)cc1OC,2,2,3,0,0,-4,nt,
COc1cccc(Nc2nc(-c3cccc(N4C(=O)c5ccccc5C4=O)c3)cs2)c1,0,24*,2,31*,12,3,16,SIAE confirm=-1
COc1ccc(OCCSc2nc3ccccc3n2CC(=O)O)cc1,0,5,-4,3,-1,-3,nt,
O=C1CCCC(=O)N1c1ccc(O)cc1,-3,2,2,-5,-1,-1,nt,
O=C(Nc1ccc2[nH]c(=S)sc2c1)c1ccccc1,17,-7,3,0,-2,14,nt,

# Screening data: PubChem BioAssay, The Scripps Research Institute Molecular Screening Center
